# The list is not random: actives were taken first. Their share in the collection is about 19%.
# TGFb SMAD3 inh: blocks TGF-b signaling; HepG2 CAGA-GFP TGF-b/SMAD3 reporter, GFP fluorescence, 18 h; TGF-beta stimulated, 500 pg/mL final; Potency, µM (titrated, usually from 46.1 µM), for inactives: at the highest dose activity, negative = inhibition, usual class: inhibitors; 410,000 tested, 1.2% active; also: potency is read from the fitted curve at half-maximal effect; % is scaled to controls: 0 for no effect and ±100 for the full control effect; nearly all actives have a fitted effect of over 65% in size
#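 Inhibition was scored as loss of TGF-beta-induced (500 pg/mL final, 18 hours, 37 degrees C) GFP in HEPG2 cells carrying a CAGA-GFP reporter, in DMEM with 1% FBS. Well GFP was summed per cell; Activity was normalised to unstimulated and stimulated DMSO wells, then concentration-response fitting.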
# TDP1 cell CPT: DT40-hTDP1 cell growth loss with CPT. chicken DT40 Tdp1-/-;hTDP1 cells + 20 nM CPT, ATP luminescence, 48 h. Potency, µM (series often up to 46.2 µM), for the others: at the top dose activity change, negative = growth inhibition, hits mostly inhibitors. 420,000 tested, 12% active; also: potency is read from the fitted curve at half-maximal effect; % is scaled to controls: 0 for no effect and ±100 for the full control effect; nearly all actives have a fitted effect of over 55% in size
#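 Chicken DT40 Tdp1-/- cells stably complemented with human TDP1 were seeded at 400 cells/well in medium containing 20 nM camptothecin, exposed to pin-transferred compounds, and grown at 37 °C for at least 48 hr. Viability was read as ATP luminescence.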
# DT40 TDP1 no CPT: qHTS for Inhibitors of human tyrosyl-DNA phosphodiesterase 1 (TDP1): qHTS in cells in absence of CPT; DT40 Tdp1-/- hTDP1 cells, no CPT, ATP luminescence, 48 h; Potency, µM (doses to about 46.2 µM), without a hit: at the top dose activity change, negative = growth inhibition, hits mostly inhibitors; 420,000 tested, 15% active; AID 686978, 2013; also: potency is read from the fitted curve at half-maximal effect; % is scaled to controls: 0 for no effect and ±100 for the full control effect; nearly all actives have a fitted effect of over 55% in size
#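 A cellular qHTS used chicken DT40 cells lacking endogenous Tdp1 but carrying stably transfected human TDP1. Compounds were applied without camptothecin, and cell growth kinetics were judged by ATP-dependent luminescence after ≥48 hr.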
# S-ASM inh: blocks human secretory acid sphingomyelinase; P17405; placental ASM, HMU-PC fluorogenic substrate, 60 min; Potency, µM (highest dose often 57.5 µM), without a hit: top-dose activity change, negative = inhibition, most hits filed as inhibitors; 340,000 tested, 0.006% active; also: potency is read from the fitted curve at half-maximal effect
# Target sequence (P17405 47-631 limits assumed): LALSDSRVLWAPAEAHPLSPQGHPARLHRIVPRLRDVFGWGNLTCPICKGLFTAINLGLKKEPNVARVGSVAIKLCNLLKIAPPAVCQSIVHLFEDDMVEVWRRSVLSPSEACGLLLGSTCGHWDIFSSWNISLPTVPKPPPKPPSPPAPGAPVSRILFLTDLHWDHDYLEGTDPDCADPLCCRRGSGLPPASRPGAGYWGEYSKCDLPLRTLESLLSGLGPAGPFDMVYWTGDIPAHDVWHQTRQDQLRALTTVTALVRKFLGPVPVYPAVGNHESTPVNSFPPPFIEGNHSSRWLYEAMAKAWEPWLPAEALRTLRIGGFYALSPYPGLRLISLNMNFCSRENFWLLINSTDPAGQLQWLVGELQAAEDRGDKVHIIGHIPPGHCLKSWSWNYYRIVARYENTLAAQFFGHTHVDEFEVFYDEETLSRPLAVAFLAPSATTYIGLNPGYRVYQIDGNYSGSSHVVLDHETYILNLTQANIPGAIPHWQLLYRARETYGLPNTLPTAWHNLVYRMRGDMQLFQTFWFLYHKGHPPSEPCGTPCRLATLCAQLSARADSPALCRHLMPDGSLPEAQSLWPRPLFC
#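 Steps: dispense placental human ASM, pin compound, wait 10 min at room temperature, add HMU-PC0 substrate at 9 uM final, incubate 60 min at 37 °C, add stop solution raising pH to 10, read fluorescence.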
# IL1B secr inh: blocks inflammasome-driven IL-1 beta release. AID 743279. 360,000 tested, 4.7% active. THP-1 LPS/ATP IL-1B secretion, AlphaLISA, 16 h; active compounds read low. activity change, % at 57.5 µM; in the data active = activity change below about -50%; inconclusive = mostly about -30% to -49%; also: % is scaled to controls: 0 for no effect and ±100 for the full control effect
#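 Secreted IL-1B measured by AlphaLISA bead assay after 16 h compound exposure of THP-1 cells; compounds (final up to 57.5 uM) added 1 h before LPS (250 ng/mL) and ATP (1.25 mM) stimulation; lower signal means less secretion.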
# HepG2 viability: counter-screen for TGF-b inhibitors: cytotoxicity in HepG2 cells; HepG2 CAGA-GFP viability, ATP luminescence, 18 h; 410,000 tested, 0.76% active; Potency, µM (titrated, usually from 46.1 µM), for inactives: at the top dose activity change, negative = cytotoxicity, actives largely listed as cytotoxic; also: potency is read from the fitted curve at half-maximal effect
#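 HepG2 CAGA-GFP cells (1000/well, DMEM with 1% FBS) received compound, then TGF-beta at 500 pg/mL final, and were incubated 18 hours at 37 degrees C. Viability was read by CellTiter-Glo luminescence. Media-only wells were set as complete cell-killing and DMSO as no toxicity.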
# An asterisk follows results filed as active; u = inconclusive; x = not tested or not shown. Unless noted, calls follow the shape of the dose curve; as a rule, active = well fitted curve in the direction sought with a large enough effect; inconclusive = small, poorly fitted or top-dose-only effect, or another doubt; inactive = no such curve, though single readings can be large; an effect the other way counts as inactive or inconclusive.
SMILES,TGFb SMAD3 inh,TDP1 cell CPT,DT40 TDP1 no CPT,S-ASM inh,IL1B secr inh,HepG2 viability
CCc1nc(SCc2cc(=O)c3cc(F)ccc3[nH]2)n[nH]1,1.2%,-14.2%,u,x,x,-12.3%
Cc1ccc2c(c1)N(CC(=O)N1CCN(c3nc4ccccc4s3)CC1)C(=O)C(C)O2 (stereo not drawn),1.6%,u,u,-0.5%,-8.5,-17.3%
CCc1ccc2c(c1)C(=O)C[C@]1(CCC[C@H](C)C1)O2,u,u,u,0.2%,26.9,1.3%
Cc1cccc(/C=N/NC(=O)c2cccc(Cl)c2)n1,-11.1%,u,16.4µM*,1.8%,-20.7,-15.7%
CCOC(=O)c1c(NC(=O)COc2ccccc2)sc(C(C)=O)c1C,19.8%,x,x,x,x,1.4%
CCn1c2ccccc2c2cc(NC(=O)c3ccccc3[N+](=O)[O-])ccc21,21.6%,20.6µM*,23.1µM*,-11.0%,41.1,-5.6%
CC(N=Cc1ccccc1O)c1ccccc1 (stereo not drawn),-23.3%,-21.7%,-4.8%,4.0%,0.4,-25.6%
CCCc1nc2sc3c(=O)n(N)cnc3c2c2c1CCCC2,-1.2%,11.6µM*,9.2µM*,-4.1%,17.0,-11.4%
Cc1ccc(C)c(-c2nnc(NC(=O)c3ccc([N+](=O)[O-])o3)o2)c1,-30.0%,14.6µM*,14.6µM*,x,-10.0,-31.9%
O=C(c1ccccc1Br)N(Cc1ccco1)Cc1ccco1,0.0%,13µM*,14.6µM*,x,x,-1.6%
CCn1cc(C(=O)NCCCN(CC(C)C)CC(C)C)c(=O)c2cc(S(=O)(=O)N3CCc4ccccc4C3)ccc21,u,8.1%,-10.3%,x,x,-18.6%
COc1cccc(NC(=O)C2(C)CCN2C(=O)Cc2ccc(C(C)C)cc2)c1 (stereo not drawn),-3.3%,18.4µM*,u,x,19.8,-11.0%
COc1ccc(OC2CCN(C(=O)Nc3ccc(C)cc3)CC2)cc1,0.0%,-26.4%,u,3.2%,-8.7,-11.4%
O=C(c1cc([N+](=O)[O-])ccc1Cl)N1c2ccccc2Sc2ccccc21,u,u,14.6µM*,-8.1%,u,-29.6%
COCCn1c(C)cc(O)c(C(c2ccccc2)N2CCN(C)CC2)c1=O (stereo not drawn),-5.3%,-0.9%,0.6%,x,x,0.8%
COc1ccc(OC)c(-c2noc(N3CCN(c4cccc(C)c4C)CC3)n2)c1,u,-9.9%,-17.9%,x,x,-7.9%
CCOC1=C2[C@H](c3ccccc3)N(S(=O)(=O)c3ccc(C)cc3)C(C(C)(C)C)[C@H]2C(C#N)(C#N)C(C#N)(C#N)C1 (stereo partly drawn),10µM*,2.06µM*,2.06µM*,x,-64.4*,15.8µM*
C/C(=N\Nc1ccc(F)cc1)c1ccncc1,-2.9%,21.7%,2.7%,-1.9%,-0.3,-47.9%
Cc1oc2c(c(C)cc3oc(=O)c(CC(=O)NCCc4ccc(Cl)cc4)c(C)c32)c1C,-0.2%,7.8%,2.1%,x,x,6.6%
Cc1cccc(-n2c(SCc3cc(=O)n4ccsc4n3)nc3ccccc3c2=O)c1,-4.0%,u,14.6µM*,-8.5%,-2.8,-1.6%
Cc1ccccc1-n1nc(-c2cccnc2)cc1C(=O)N/N=C/c1ccncc1,9.5%,u,-22.3%,-0.2%,-3.0,7.9%
Cc1nn(CC(=O)Nc2ccc(Cl)cn2)c(C)c1Br,u,-13.6%,u,1.0%,30.7,12.1%
CCOC(=O)c1c(NC(=O)c2nc(S(C)(=O)=O)ncc2Cl)sc(C(C)=O)c1C,u,0.581µM*,0.92µM*,x,x,-11.0%
Cc1occc1C(=O)O/N=C(\N)c1ccccc1,0.0%,u,u,-5.8%,x,-115.7%
COc1ccc(C(=O)Nc2cc(OC)cc3cccnc23)cc1,16.8%,u,u,-7.6%,-1.3,-12.3%
SMILES,TGFb SMAD3 inh,TDP1 cell CPT,DT40 TDP1 no CPT,S-ASM inh,IL1B secr inh,HepG2 viability
N#Cc1nc(-c2ccccc2F)oc1N1CCCCC1,-0.9%,2.5%,-7.7%,1.9%,-28.1,-2.7%
COc1ccc(CN2CCN(C3CCOCC3)CC2CCO)c(C)c1C (stereo not drawn),1.7%,-7.0%,-3.3%,1.4%,6.9,-14.2%
COc1ccc(C(=O)Nc2ccc3c(c2)C(=O)c2ccccc2C3=O)cc1OC,-13.7%,10.3µM*,u,-2.2%,10.7,-20.6%
O=[N+]([O-])c1cccc(S(=O)(=O)N2CN(c3ccc(Br)cc3)c3nc4ccccc4nc32)c1,-2.7%,-4.3%,-5.4%,-0.2%,4.0,0.3%
CC(C)CCn1nnnc1CN1CCN(C(c2ccccc2)c2ccccc2)CC1,u,u,18.4µM*,0.2%,2.8,-18.8%
CCc1cc2c(=O)oc(-c3ccccc3F)nc2s1,-1.2%,-8.8%,-2.0%,0.7%,35.8,7.0%
Cc1ccc(-c2nnc(NC(=O)CCS(=O)(=O)c3ccccc3)o2)c(C)c1,-0.4%,-17.6%,-16.1%,0.2%,-6.1,-6.5%
CCOC(=O)c1nn(-c2ccc(OC)cc2)c(=O)c2c(N)scc12,u,-0.7%,-1.2%,-10.1%,-3.7,-1.7%
O=C(COc1ccccc1C(=O)c1cnn(-c2ccccc2)c1)Nc1ccccc1,-8.8%,u,14.6µM*,u,21.7,19.4%
Cc1ccc(S(=O)(=O)N2CCCc3cc(NS(=O)(=O)c4cc(F)ccc4F)ccc32)cc1,u,23.1µM*,18.4µM*,x,x,-2.6%
Cc1ccccc1-n1nc(C)c2cc(C(=O)NCc3cccnc3)sc21,-14.4%,-26.8%,-21.4%,-1.1%,-3.1,-14.7%
NC(=O)c1ccsc1NC(=O)c1nc(-c2ccccc2)n(-c2ccccc2)n1,-18.9%,u,u,u,-51.7*,-17.8%
c1ccc(N2CCN(c3ccccc3)C2c2cccnc2)cc1,1.1%,u,u,2.0%,-21.0,-1.3%
